According to PubChem BioAssay:
Calls of active or inactive are those of the source.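 The calls were made as follows: active = inhibition over a set limit, the all-compound mean plus 3 SD, in both replicate runs; inconclusive = over that limit in just one replicate run; inactive = at or under that limit in both runs.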

Assay: RAM pathway blockade in budding yeast – dse1pr::URA3 reporter, 5-FOA selection, pilot screen (AID 869);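 also: 0% = DMSO wells with no growth and 100% = 10 µM 1-NA-PP1 with full growth; RAM network block rescues cells from 5-FOA so hits raise OD615 growth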
Settings: S. cerevisiae dse1pr::URA3 5-FOA growth, OD615, 2 d; at 10 µM; hits give high values; strain carries analog-sensitive mutant Cbk1 kinase

inhibition, inactive:
CCOc1ccc(N2CC(C(=O)Nc3ccccc3OC)CC2=O)cc1 (stereo not given) 1.8%
O=C(Cn1ncc2c1-c1ccccc1OC2)N1CCN(c2ccccn2)CC1 0.525%
CC1CN(c2c3c(nc4ncnn24)CCCC3)CC(C)O1 (stereo not given) 1.57%
CCOC(=O)C(CC)n1nc(C)n2c(cc3sccc32)c1=O (stereo not given) -1.04%
CCOC(=O)CN(C(=O)c1ccccc1)c1ccccc1C 0.91%
Cc1ccc(-n2ncc3c(N4CCCC(C)C4)ncnc32)c(C)c1 (stereo not given) 0.12%
CCN1CCN(C(c2cccs2)C(C)NC(=O)c2ccccc2)CC1 (stereo not given) -0.445%
CC1=C(C(=O)Nc2ccc(F)cc2)C(c2cccc(C)c2)n2nc(CCCO)nc2N1 (stereo not given) -0.19%
Cc1ccc(-c2noc(CN3C(C)CCCC3C)n2)cc1 (stereo not given) 0.67%
CC1CCN(C(=O)CSc2nnc(Cc3cc(=O)[nH]c(=O)[nH]3)n2-c2ccc(Cl)cc2)CC1 -0.375%
Cc1ccccc1-c1nc(CN2CCC(C(=O)N3CCC(C(N)=O)CC3)CC2)c(C)o1 1.07%
COc1ccc(C(=O)c2ccc(OC)c(N)c2)cc1N 2.53%
O=C(CC1(O)C(=O)Nc2ccccc21)c1ccc2c(c1)OCO2 (stereo not given) 2.9%
CCOC(=O)c1[nH]c(C)c(C(=O)NC)c1C 1.32%
CN(C1CCCCC1)S(=O)(=O)c1ccc(S(=O)(=O)N2CCN(CCC#N)CC2)cc1 0.805%
CC1CCCCC1NC(=O)Cn1ncc2ccccc21 (stereo not given) 1.98%
CCOC(=O)Cn1c(CCC(=O)O)ccc1-c1ccc(F)cc1 0.72%
CCCc1cc(C(=O)Nc2ccc(C(C)=O)cc2)no1 2.74%
CCOC(=O)CN1C(=O)C(=O)c2cccc(C)c21 1.77%
CCOc1ccc(NC(=O)C(C)Sc2nnc(C)n2C)cc1 (stereo not given) 0.705%
COc1cccc(CNC(=O)Cn2c(=O)oc3ccccc32)c1OC 0.75%
Oc1c(C(c2ccccc2)N2CCc3ccccc3C2)sc2ncnn12 (stereo not given) 1.78%
CCSc1nnc(N2C(=O)CC(c3ccsc3)C3=C2CC(C)(C)CC3=O)s1 (stereo not given) 0.195%
Cc1ccnc2c(N3C(=O)C4C5C=CC(C5)C4(C)C3=O)cccc12 (stereo not given) 1.86%
CCN(CC)C(=O)c1ccc(CS(=O)(=O)c2ccc(OC)cc2)o1 1.96%
CCCCCn1c(=O)[nH]c2cc(C(=O)NCCCN3CCCCC3)ccc2c1=O -0.475%
CC(C)c1nccn1S(=O)(=O)c1cc(Cl)ccc1Cl 1.64%
CCOC(=O)N1CCC(NC(=O)C2CCCN(C(=O)c3cc4sccc4n3C)C2)CC1 (stereo not given) 0.665%
CCCCNC(=O)Cn1c(=O)n(C)c2ccccc21 1.49%
Cc1c(C#N)c2ccccc2n1CC(=O)N1CCc2ccccc2C1 2.05%
O=C(COc1ccc2ccccc2c1)N1CCCC1 0.745%
CCC(=O)N1CCN(c2nc(-c3ccccc3)c3c(c2C#N)CCCC3)CC1 0.35%
CC1(C)CC(=O)c2cnc(NC(=O)Cc3ccc(Cl)cc3)nc2C1 2.17%
CCOCCOc1nc2c(c(=O)n(C)c(=O)n2C)n1Cc1ccc(C)cc1 2.64%
CCN(C(=O)c1cc(Cl)ccc1OC)c1ccccc1 2.85%
Cc1cccc(-n2ncc3c(N(CCO)CCO)ncnc32)c1 2.43%
N#CCCN1CCN(S(=O)(=O)c2ccc(S(=O)(=O)NC3CCCCC3)cc2)CC1 1.02%
Cc1c(C)c2ccc(OC3CCCCC3=O)cc2oc1=O (stereo not given) 0.48%
COc1ccc(-n2c(Cc3cccn3C)nnc2SCC(=O)Nc2ccc(Cl)cc2)cc1 -0.125%
Cc1cc(C(N)=O)c2cc(Br)ccc2n1 0.94%
